Sampled rows, rich in hits. Any-hit rate of the full collection: about 3%.
Tau fluor cs – counter-screen for tau fibril formation inhibitors. tau K18 P301L Alexa594 fluorescence, heparin fibrillization. Potency, µM (doses to about 57.7 µM), without a hit: top-dose activity change, negative = decrease. AID 1463. 280,000 tested, 0.93% active; also: potency is read from the fitted curve at half-maximal effect; nearly all actives have a fitted effect of over 55% in size
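Human K18 P301L tau (15 uM unlabeled plus 0.24 uM Alexa 594-labeled, final) in 100 mM sodium acetate pH 7 was mixed with compound and 20 uM heparin and incubated 6 hr at 37 C.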
Coupling enz – counter-screen for Giardia aldolase inhibitors: coupling enzyme system; 290,000 tested, 0.67% active; activity change, negative = inhibition, % at 58.2 µM, hits read low; coupling enzyme system counterscreen, AmpLite Red fluorescence; in the data active = activity change below about -30%
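First, compound is pin-transferred into glyceraldehyde-3-phosphate coupling-enzyme reagent at 57.5 uM final and held 10 min at RT. Next, substrate, coupling system and AmpLite Red are added. After 20 min RT, fluorescence (525/598 nm) is read.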
Tau fibril ThT – inhibitors of human tau fibril formation, thioflavin T binding. recombinant tau K18 P301L, heparin-induced fibrillization, ThT fluorescence. Potency, µM (highest dose often 57.4 µM), without a hit: at the top dose activity, negative = inhibition, actives largely listed as inhibitors. 270,000 tested, 2.1% active. AID 1460. P10636; also: potency is read from the fitted curve at half-maximal effect; nearly all actives have a fitted effect of over 55% in size
Target sequence (P10636 561-689 P618L limits assumed): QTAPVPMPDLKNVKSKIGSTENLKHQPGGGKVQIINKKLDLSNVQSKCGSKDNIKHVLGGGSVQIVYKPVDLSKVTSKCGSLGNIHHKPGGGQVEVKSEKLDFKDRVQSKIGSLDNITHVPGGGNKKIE
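ThT emission at 510 nm, taken 1 hr after adding 30 uM dye, quantifies aggregates formed when 20 uM heparin acts on human tau K18 P301L for 6 hr at 37 C.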
KDM4E inh – inhibitors of human JMJD2E histone demethylase; JMJD2E catalytic domain, FDH-coupled NADH fluorescence (FDH is formaldehyde dehydrogenase); Potency, µM (highest dose often 57.1 µM), without a hit: top-dose activity change, negative = inhibition, most hits filed as inhibitors; 230,000 tested, 1.6% active; AID 2147; active = well fitted inhibition curve with a large enough effect, not every such curve was filed as active; inconclusive = small, poorly fitted or top-dose-only effect, or another doubt; inactive = no such curve, though single readings can be large or run the other way;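 also: potency is read from the fitted curve at half-maximal effect; 0% = wells with enzyme and -100% = buffer wells without enzyme; nearly all actives have a fitted effect of over 50% in size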
Target sequence (B2RXH2 1-337 limits assumed): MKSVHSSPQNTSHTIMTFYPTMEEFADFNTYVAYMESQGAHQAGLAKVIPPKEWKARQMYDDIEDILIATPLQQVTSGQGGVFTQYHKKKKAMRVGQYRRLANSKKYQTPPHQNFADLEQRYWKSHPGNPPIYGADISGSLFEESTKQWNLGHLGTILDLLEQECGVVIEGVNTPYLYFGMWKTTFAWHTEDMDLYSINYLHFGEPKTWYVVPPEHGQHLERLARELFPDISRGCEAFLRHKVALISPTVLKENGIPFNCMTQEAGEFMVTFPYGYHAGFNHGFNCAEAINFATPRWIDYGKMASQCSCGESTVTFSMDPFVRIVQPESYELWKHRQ
Tau FP inhib – tau fibrillization inhibition (FP). K18 P301L tau heparin fibrillization, Alexa594 FP, 6 h. 280,000 tested, 0.39% active. Potency, µM (titrated, usually from 57.7 µM), inactives show top-dose activity, negative = inhibition, actives largely listed as inhibitors. P10636; also: potency is read from the fitted curve at half-maximal effect; nearly all actives have a fitted effect of over 55% in size
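Human K18 P301L fragment (15 uM unlabeled plus 0.24 uM Alexa 594-labeled) in 100 mM sodium acetate pH 7 with compound, aggregation induced by 20 uM heparin for 6 hr at 37 C. ThT (30 uM) added for 1 hr, then Alexa 594 FP read.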
* hit, by the source's call; ? = inconclusive; . = no result shown; [ ] = remark or other dose. Unless noted, calls follow the shape of the dose curve; as a rule, active = well fitted curve in the direction sought with a large enough effect; inconclusive = small, poorly fitted or top-dose-only effect, or another doubt; inactive = no such curve, though single readings can be large; an effect the other way counts as inactive or inconclusive. Unless noted, % is scaled to controls: 0 for no effect and ±100 for the full control effect.

SMILES	Tau fluor cs	Coupling enz	Tau fibril ThT	KDM4E inh	Tau FP inhib
O=C(NCCc1ccc(Cl)cc1)c1c2c(nc3ccccc13)C(=O)N(C1CCCCC1)C2	-0.3%	.	-10.3%	.	2.4%
O=C(Nc1cccc(C(F)(F)F)c1)Nc1ccc2snnc2c1	?	.	12.7%	.	17.8µM*
CCS(=O)(=O)N1CC(=O)N(c2cccc(Cl)c2)C(C)(C(=O)NC2CCCCCC2)C1 (configuration not stated)	6.2%	.	6.3%	.	0.6%
COc1ccc(OC)c2c(C)cc(NCCN3CCOCC3)nc12	-15.1%	-30.3*	?	?	-9.2%
Fc1ccc2[nH]c3c(c2c1)CN(C(=S)NCc1ccccc1)CC3	15.8µM*[quencher]	-11.8	?	-17.2%	?
COc1ccc(OC)c(Nc2nc(-c3c(C)nc4ncccn34)cs2)c1	.	0.0	.	.	.
Cc1cccc(N=C2NC(=O)/C(=C/C=C/c3ccco3)S2)c1	-28.0%	-1.3	5.01µM*	?	-8.8%
CCC1Oc2ccc(C)cc2N(CC(=O)NCCc2ccccc2)C1=O (configuration not stated)	0.5%	.	8.4%	.	-9.2%
CCc1ccc2oc(C(=O)N(Cc3cccc(Cl)c3)Cc3ccco3)c(C)c2c1	-17.1%	.	-14.9%	.	-1.2%
COc1ccccc1C1CC(=O)Oc2cc3c(cc21)OCO3 (configuration not stated)	-20.5%[81.3 µM]	-25.6	?	.	-5.0%[81.3 µM]
O=C1/C(=C\c2ccc(O)cc2)SC(=S)N1c1cccnc1	-26.7%	2.9	?	-7.0%	-20.0%
CC[C@H](C)[C@H](NC(=O)[C@H](CCC(=O)O)NC(=O)CNC(=O)[C@@H](NC(=O)[C@H](CCC(=O)O)NC(=O)[C@H](CCC(=O)O)NC(=O)[C@H](CC(C)C)NC(=O)CNC(=O)[C@@H]1CCCN1C(=O)[C@H](CCC(=O)O)NC(=O)[C@@H](N)[C@@H](C)O)C(C)C)C(=O)N[C@@H](CCC(=O)O)C(=O)N[C@@H](CCC(N)=O)C(=O)N[C@@H](CCCCN)C(=O)N[C@@H](CCC(N)=O)C(=O)N[C@@H](CC(C)C)C(=O)N[C@@H](CCC(N)=O)C(=O)O	.	-2.8	.	.	.
COc1ccc(N2CCN(C(=O)c3cc4c(=O)n(Cc5cccs5)ccc4nc3C)CC2)cc1	-10.9%	.	-14.8%	.	8.2%
N#C/C(=C/c1ccccc1Cl)c1nc(-c2cc3ccccc3oc2=O)cs1	-14.1%	.	-1.7%	.	-11.2%
CCCCc1nn2c(=O)cc(COC(=O)CNC(=O)c3ccccc3C)nc2s1	-5.9%	.	?	.	1.6%
O=C(NCc1ccc(Cl)cc1)C(=O)NCC(c1ccco1)S(=O)(=O)c1cccs1 (configuration not stated)	-24.2%	.	-4.2%	.	-9.1%
CN(C)/C=C/c1oc2ccc(O)cc2c1[N+](=O)[O-]	-12.6%	-5.9	11.2µM*	-2.3%	4.7%
Cc1ccc(-n2nc3c(c2NC(=O)C(C)(C)C)CSC3)c(C)c1	-11.0%	-1.3	-21.8%	?	-4.4%
CC(=O)Nc1sc(N/N=C\c2ccccc2Cl)nc1-c1cccs1	3.6%	-3.2	9.9%	-10.2%	1.0%
COC(=O)C1=CN(c2ccc(OC)cc2)C=C(C(=O)OC)C1c1ccc(C)c([N+](=O)[O-])c1	-18.1%	-1.5	-0.2%	3.1%	-7.7%
CCOC(=O)C1=C(C)N(CC(C)C)C(=O)/C1=C\c1ccc(OCC(=O)Nc2ccccc2)cc1	-15.6%	2.0	?	-2.4%	-3.4%
CCC(=O)NC(c1ccc(C)cc1)c1ccc2cccnc2c1O (configuration not stated)	.	1.0	.	.	.
O=C(Nc1cc(C(F)(F)F)cc(C(F)(F)F)c1)c1cc(Cl)ccc1O	.	-8.6	.	.	.
CC1Cn2c(C(=O)NCCc3ccc(Cl)cc3)cc3cccc(c32)S1 (configuration not stated)	?	.	-5.2%	.	?
COc1cc(OC)c(C2CC(=O)N3CN(c4ccccc4)CSC3=C2C#N)cc1OC (configuration not stated)	-24.8%	-23.7	28.2µM*	?	35.5µM*
SMILES	Tau fluor cs	Coupling enz	Tau fibril ThT	KDM4E inh	Tau FP inhib
COc1ccc(NC(=O)c2c(Nc3ccccc3)sc(C(=O)c3ccc(F)cc3)c2N)cc1	?	-4.1	11.2µM*	38.8%	3.0%
CCS(=O)(=O)N1CCC(C(=O)N2CCc3ccccc3C2)CC1	15.8µM*[quencher]	-0.4	?	-2.0%	?
COc1ccc(C(=O)NCC(c2ccc(N(C)C)cc2)N2CCc3ccccc32)cc1 (configuration not stated)	?	.	15.8µM*	.	?
COc1ccc(OC)c(NC(=O)c2nc(S(=O)(=O)Cc3ccc(F)cc3)ncc2Cl)c1	?	.	12.6µM*	.	0.6%
Cc1cccc2c1c1ccc3c(c1n2C)C(=O)C=CC3=O	3.98µM*[quencher]	-18.1	3.55µM*	2.9%	8.91µM*
O=C1c2ccccc2C(=O)c2[nH]cnc21	-4.3%	-23.5	-12.3%	-2.7%	4.2%
CCN1CCN(c2cc(C)c3cc(NC(=O)c4cc(OC)c(OC)c(OC)c4)ccc3n2)CC1	?	.	?	.	11.7%
CC1CCN(C(=O)c2cccc(NC(=O)c3nsc4ccccc34)c2)CC1	-12.6%	.	-13.2%	.	3.7%
Cc1ccc(/C=C2/C(=O)c3ccc(C(=O)O)cc3C2=O)o1	-20.1%	-10.1	5.62µM*	-22.8%	?
CC[C@H](C)[C@@H](NC(=O)O[C@@H]1C(=O)c2ccc(OC)cc2O[C@H]1c1ccc2c(c1)OCO2)C(=O)OC	-9.8%	1.3	-8.4%	-0.8%	3.2%
Cc1ccc(C)c(NC(=O)C2CCN(c3cc(C)nc4c(-c5ccc(Cl)cc5)c(C)nn34)CC2)c1	-7.7%	.	-5.2%	.	-5.7%
O=C1NC(=Nc2ccc3ccccc3c2)S/C1=C/c1ccco1	?	0.3	14.1µM*	-2.4%	?
COc1ccc(-c2cc(C)nc3c(-c4ccc(OC)c(OC)c4)c(C)nn23)cc1	14.1µM*[quencher]	.	10µM*	.	?
CN(C)CC/C=C1/c2ccccc2Sc2c(O)cc(Cl)cc21	3.8%	-30.8*	13.3%	-2.3%	3.7%
CC(N)=NCCCC(N)C(=O)O (configuration not stated)	2.9%	.	1.1%	-5.8%	5.1%
CCOC(=O)c1c(C)[nH]c(N=Nc2ccccc2Cl)c1C	?	-3.4	5.01µM*	-27.6%	1.8%
CCN1C(c2ccccc2)=C(c2ccccc2)S/C1=C/C=C1\SC(=S)N(C)C1=O	3.16µM*[fluorescent]	-0.3	?	1.4%	-7.4%
Oc1cc(-n2cccn2)c(O)cc1-n1cccn1	15.8µM*[quencher]	-7.4	15.8µM*	15.8µM*	?
COc1cc(NC(=O)Nc2cccc([N+](=O)[O-])c2)cc(OC)c1	14.1µM*[quencher]	-1.9	?	4.8%	?
CCN1CCN(c2csc3ccc(Cl)cc3c2=O)CC1	-27.8%	.	?	.	-3.5%
Cc1c(C(=O)O)c(O)cc2c1C(=O)c1c(O)c([C@H]3O[C@H](CO)[C@@H](O)[C@H](O)[C@H]3O)c(O)c(O)c1C2=O	?	-11.5	?	7.94µM*	-9.1%
COC(=O)CN1C(=O)S/C(=C/c2ccc(N3CCCCC3)o2)C1=O	-24.1%	-42.9*	25.1µM*	?	?
CC(=O)Nc1ccc(N2CCCCC2)cc1	-3.5%	-1.0	-12.6%	-5.1%	2.0%
CCN1CCN(c2cc(C)c3cc(NC(=O)c4cccs4)ccc3n2)CC1	?	8.0	?	-0.6%	12.5%
